# Reference: paper PMC8384837, “Expanding the binding specificity for RNA recognition by a PUF domain”
# Numbering of substitutions follows the chain as printed.
# Tests used:
# Experiment in all cases: yeast three-hybrid, YBZ-1, SC-Leu-His + 0.5 mM 3-AT, 4 days
# Conditions in all cases: tags: N-Gal4 AD-HA kept; label: inside an RPR1-promoter hybrid RNA with tandem MS2 sites; ssRNA
# [1] = target: PUM1 PUF domain R1-GWE (Homo sapiens, UniProt Q14671 828-1176, S863G;R864W;Q867E)
# How it was run: (§1)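 The interaction score is the log change in how often each variant appears, from input to selection. Frequencies came from PCR-amplified, Illumina-sequenced repeat regions of Pumilio-1 PUF domain libraries grown in strain YBZ-1 (LexA–MS2 coat fusion, HIS3 reporter) alongside matching RNA elements. Input plates were SC-Leu and selection plates were SC-Leu-His + 0.5 mM 3-AT, each for four days, and the log2 calculation used a pseudocount of 1 where a variant was absent.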
# [2] = target: T1, PUM1 PUF domain R6-WWG (Homo sapiens, UniProt Q14671 828-1176, N1043W;Y1044W;Q1047G)
# T1 sequence: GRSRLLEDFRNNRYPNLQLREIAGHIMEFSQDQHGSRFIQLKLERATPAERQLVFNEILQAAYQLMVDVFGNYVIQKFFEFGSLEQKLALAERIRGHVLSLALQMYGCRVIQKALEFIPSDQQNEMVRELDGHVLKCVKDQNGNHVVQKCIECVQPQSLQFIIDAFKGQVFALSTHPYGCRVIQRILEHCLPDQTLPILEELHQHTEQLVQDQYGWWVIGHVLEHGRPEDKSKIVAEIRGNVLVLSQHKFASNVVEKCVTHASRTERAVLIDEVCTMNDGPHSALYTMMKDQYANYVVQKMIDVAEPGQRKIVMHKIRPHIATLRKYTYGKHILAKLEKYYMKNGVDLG
# How it was run: as §1
# [3] = target: T2, PUM1 PUF domain R6-YWL (Homo sapiens, UniProt Q14671 828-1176, N1043Y;Y1044W;Q1047L)
# T2 sequence: T1 sequence with W216Y, G220L
# How it was run: as §1
# [4] = target: PUM1 PUF domain R4-NPA (Homo sapiens, UniProt Q14671 828-1176, H972P;Q975A)
# How it was run: as §1
# [5] = target: PUM1 PUF domain R4-DWG (Homo sapiens, UniProt Q14671 828-1176, N971D;H972W;Q975G)
# How it was run: as §1
# [6] = target: PUM1 PUF domain R5-GKN (Homo sapiens, UniProt Q14671 828-1176, C1007G;R1008K;Q1011N)
# How it was run: as §1
# [7] = target: PUM1 PUF domain R3-TRH (Homo sapiens, UniProt Q14671 828-1176, C935T;Q939H)
# How it was run: as §1
# [8] = target: PUM1 PUF domain R3-VFF (Homo sapiens, UniProt Q14671 828-1176, C935V;R936F;Q939F)
# How it was run: as §1
# [9] = target: PUM1 PUF domain R3-EHG (Homo sapiens, UniProt Q14671 828-1176, C935E;R936H;Q939G)
# How it was run: as §1
# [10] = target: PUM1 PUF domain R3-RTV (Homo sapiens, UniProt Q14671 828-1176, C935R;R936T;Q939V)
# How it was run: as §1
# [11] = target: PUM1 PUF domain R4-WHG (Homo sapiens, UniProt Q14671 828-1176, N971W;Q975G)
# How it was run: as §1
# [12] = target: PUM1 PUF domain R5-LNA (Homo sapiens, UniProt Q14671 828-1176, C1007L;R1008N;Q1011A)
# How it was run: as §1
# [13] = target: PUM1 PUF domain R1-SKR (Homo sapiens, UniProt Q14671 828-1176, R864K;Q867R)
# How it was run: as §1
# [14] = target: PUM1 PUF domain R1-RYQ (Homo sapiens, UniProt Q14671 828-1176, S863R;R864Y)
# How it was run: as §1
# Sequence of PUM1 PUF domain R4-NPA (Q14671 828-1176 H972P/Q975A): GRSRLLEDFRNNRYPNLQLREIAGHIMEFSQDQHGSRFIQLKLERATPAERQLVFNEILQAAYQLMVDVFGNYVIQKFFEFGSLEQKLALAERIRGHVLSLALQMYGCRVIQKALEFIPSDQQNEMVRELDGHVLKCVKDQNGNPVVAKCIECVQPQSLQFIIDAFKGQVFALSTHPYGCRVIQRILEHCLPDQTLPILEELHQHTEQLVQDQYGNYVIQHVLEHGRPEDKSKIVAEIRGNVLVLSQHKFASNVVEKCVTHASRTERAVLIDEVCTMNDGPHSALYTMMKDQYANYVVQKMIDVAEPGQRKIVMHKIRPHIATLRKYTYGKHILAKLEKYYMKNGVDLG
sequence,measurement,setting,value
GGCUAGAACUAGUGGAUCCCCCGGCGCCCGGCGGCUCGAGCCCGGGUAAGUGUAAAUGGUCUGCAUGCCGCCGGGCGCCAUGCCUGCAGGUCGACUCUAGAAAACAUG,binding signal,[1],2.61 log2 enrichment (interaction score)
GGCUAGAACUAGUGGAUCCCCCGGCGCCCGGCGGCUCGAGCCCGGGUAAGUGAAAAUAGUCUGCAUGCCGCCGGGCGCCAUGCCUGCAGGUCGACUCUAGAAAACAUG,binding signal,[2],2.56 log2 enrichment (interaction score)
same,binding signal,[3],7.77 log2 enrichment (interaction score)
GGCUAGAACUAGUGGAUCCCCCGGCGCCCGGCGGCUCGAGCCCGGGUAAGUGUACAUAGUCUGCAUGCCGCCGGGCGCCAUGCCUGCAGGUCGACUCUAGAAAACAUG,binding signal,[4],0.72 log2 enrichment (interaction score)
same,binding signal,[5],2.61 log2 enrichment (interaction score)
GGCUAGAACUAGUGGAUCCCCCGGCGCCCGGCGGCUCGAGCCCGGGUAAGUGUCAAUAGUCUGCAUGCCGCCGGGCGCCAUGCCUGCAGGUCGACUCUAGAAAACAUG,binding signal,[6],1.57 log2 enrichment (interaction score)
GGCUAGAACUAGUGGAUCCCCCGGCGCCCGGCGGCUCGAGCCCGGGUAAGUGUAAUUAGUCUGCAUGCCGCCGGGCGCCAUGCCUGCAGGUCGACUCUAGAAAACAUG,binding signal,[7],1.56 log2 enrichment (interaction score)
same,binding signal,[8],4.71 log2 enrichment (interaction score)
same,binding signal,[9],5.05 log2 enrichment (interaction score)
same,binding signal,[10],2.72 log2 enrichment (interaction score)
GGCUAGAACUAGUGGAUCCCCCGGCGCCCGGCGGCUCGAGCCCGGGUAAGUGUAUAUAGUCUGCAUGCCGCCGGGCGCCAUGCCUGCAGGUCGACUCUAGAAAACAUG,binding signal,[4],4 log2 enrichment (interaction score)
same,binding signal,[11],3.79 log2 enrichment (interaction score)
same,binding signal,[5],4.56 log2 enrichment (interaction score)
GGCUAGAACUAGUGGAUCCCCCGGCGCCCGGCGGCUCGAGCCCGGGUAAGUGUUAAUAGUCUGCAUGCCGCCGGGCGCCAUGCCUGCAGGUCGACUCUAGAAAACAUG,binding signal,[6],3.34 log2 enrichment (interaction score)
same,binding signal,[12],4.02 log2 enrichment (interaction score)
GGCUAGAACUAGUGGAUCCCCCGGCGCCCGGCGGCUCGAGCCCGGGUAAGUGUAAAUCGUCUGCAUGCCGCCGGGCGCCAUGCCUGCAGGUCGACUCUAGAAAACAUG,binding signal,[13],3.09 log2 enrichment (interaction score)
same,binding signal,[14],5.27 log2 enrichment (interaction score)
